PubChem BioAssay (NCI)
The panel holds about 83,000 compounds, 20% with a hit somewhere; the sample as a whole holds those more often.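 Single-dose data. Exposure time 48 hours. Values below 10 considered active.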 Active and inactive are the calls of the source.

Columns and labels:
Experiment in all cases: NCI-60 one-dose screen, 48 h (100 = growth as untreated, 0 = no growth, -100 = all killed)
Settings in all cases: 10 µM unless noted
[1] = test system: RPMI-8226 leukemia
[2] = test system: OVCAR-8 ovarian
[3] = test system: OVCAR-5 ovarian
[4] = test system: OVCAR-4 ovarian
[5] = test system: SK-OV-3 ovarian
[6] = test system: IGROV1 ovarian
[7] = test system: OVCAR-3 ovarian
[8] = test system: HS 578T breast
[9] = test system: NCI/ADR-RES ovarian
[10] = test system: T-47D breast

Measured: growth

O=c1nc2sc3nc4ccccc4cc3cc-2s1
inactive: [1] 128% | [2] 112% | [3] 120% | [4] 115% | [5] 108% | [6] 127% | [7] 140% | [8] 79.9% | [9] 103% | [10] 119%

COc1cccc2cc(N(C)c3nc(C)nc4ccsc34)ccc12
active: [2] 6.47% | [7] 3.88% | [9] -6.94%
inactive: [1] 12.5% | [3] 43.7% | [4] 35.5% | [5] 22.9% | [6] 15.5% | [8] 17.7% | [10] 60%

COc1ccc(/C=C2\CCC/C(=C\c3ccc(OC)c(OC)c3)C2=O)cc1OC
active: [1] -4.53% | [2] 2.04% | [4] -0.91% | [6] 4.96%
inactive: [3] 41% | [5] 29.7% | [7] 13.8% | [8] 41.2% | [9] 11% | [10] 19.3%

COc1ccc(OC)c(/C=C/C(=O)c2c(C)nc3ccccc3c2/C=C/c2ccccc2)c1
inactive: [1] 19.5% | [2] 40.5% | [3] 80% | [4] 59.3% | [5] 91% | [6] 52.6% | [7] 37.4% | [8] 68% | [9] 58.9% | [10] 30.6%

COc1ccc(C(=O)C2CC2c2ccc(Cl)cc2)cc1 (stereo not given)
inactive: [1] 38.4% | [2] 78.2% | [3] 115% | [4] 72.2% | [5] 104% | [6] 83.7% | [7] 74.7% | [8] 82.4% | [9] 78.9% | [10] 80.8%

Nc1nc(N)c2c(n1)NC1(C=C(O)c3ccccc31)C1=C(N2)c2ccccc2C1=O (stereo not given)
inactive: [1] 107% | [2] 103% | [3] 116% | [4] 98.1% | [5] 121% | [6] 92.3% | [7] 113% | [8] 111% | [9] 107% | [10] 112%

COc1ccc2sc(N(Cc3cccnc3)C(=O)c3ccc(C#N)cc3)nc2c1
inactive: [1] 64.4% | [2] 80.7% | [3] 96.7% | [4] 105% | [5] 106% | [6] 98.1% | [7] 92.2% | [8] 85.1% | [9] 85.4% | [10] 78.3%

CCOc1ccc(Nc2ccnc3cc(Cl)ccc23)cc1
active: [1] -14.1% | [2] -1.07% | [5] 2.15% | [9] 3.34% | [10] 1.44%
inactive: [3] 36% | [4] 16.5% | [6] 14.9% | [7] 11.7% | [8] 29.3%

O=c1oc2ccc(Cl)cc2c(=O)n1-c1ccc(Cl)cc1F
active: [1] -28.5% | [2] 8.62% | [5] -2.36% | [7] 5.29% | [8] -5.3% | [9] 6.2% | [10] -12%
inactive: [3] 24.6% | [4] 11% | [6] 14.3%

CCOC(=O)C1(Cc2ccccc2)CCN(Cc2cccc(OC)c2O)CC1
active: [1] 9.49% | [2] 3.17% | [6] -8.64% | [9] 6.98%
inactive: [3] 42.4% | [4] 17.2% | [5] 17.5% | [7] 22.8% | [8] 28.6% | [10] 17.2%

O=C(Nc1ccc(Br)cc1F)c1cc(F)ccc1O
active: [1] -28.9% | [2] 8.95% | [5] 1.4% | [7] 9.86% | [8] 1.14% | [9] 9.89% | [10] -3.86%
inactive: [3] 25.3% | [4] 12.4% | [6] 19.2%

O=C1NC(=S)NC(=O)C1=Cc1cn(Cc2cn(Cc3cccc4ccccc34)nn2)c2ccccc12
inactive: [1] 104% | [2] 102% | [3] 89.6% | [4] 92.2% | [5] 111% | [6] 82.6% | [7] 102% | [8] 81.9% | [9] 96.5% | [10] 105%

CCN1C(=O)N(CC)C2Nn3c(s/c(=C4\C(=O)N(C(C)C)c5ccccc54)c3=O)=NC21 (stereo not given)
active: [9] 7.07%
inactive: [1] 23.3% | [2] 39.9% | [3] 64% | [4] 35.2% | [5] 35.5% | [6] 49.5% | [7] 19.4% | [8] 60.1% | [10] 27.9%

O=C(NC1CCN(Cc2ccccc2)CC1)c1cc(C(=O)NC2CCN(Cc3ccccc3)CC2)cc(C(=O)NC2CCN(Cc3ccccc3)CC2)c1
inactive: [1] 56.4% | [2] 91.9% | [3] 112% | [4] 60.5% | [5] 79.8% | [7] 87% | [8] 79.6% | [9] 82.1% | [10] 72.5%
active: [6] -33.7%

Nc1ccccc1-c1ccc(-c2ccc(Cl)cc2)c2c1[nH]c1ccccc12
inactive: [1] 42.1% | [2] 77% | [3] 91.2% | [4] 92.5% | [5] 106% | [6] 62.3% | [7] 79% | [8] 82.4% | [9] 77.2% | [10] 60.4%

COc1cc2nc(-c3cnc(N(C)C)nc3)nc(NC3CCN(Cc4ccccc4)CC3)c2cc1OC
active: [1] -50.5% | [2] -42.9% | [3] -94.8% | [4] -93.5% | [5] -68% | [6] -76.4% | [7] -85.1% | [8] -47% | [9] -54.1% | [10] -46.6%

Cc1ccc(OCCCCCCNCCO)c(C)c1
active: [1] 9.43% | [2] -10% | [6] -4.59% | [9] 8.9% | [10] 5.9%
inactive: [3] 35.9% | [4] 16.8% | [5] 16.8% | [7] 24% | [8] 18.5%

COC(=O)C1=C(C)NC(C)=C(C(=O)OC)C(N2C(=O)CCC2=O)C1 (stereo not given)
inactive: [1] 66.8% | [2] 88.7% | [3] 114% | [4] 79.4% | [5] 104% | [6] 99.3% | [7] 99.6% | [8] 107% | [9] 95.9% | [10] 93.9%

Cc1ccc(F)cc1NC(=O)c1cc(Cl)ccc1Nc1ccccc1
inactive: [1] 32.2% | [2] 27.3% | [3] 70.2% | [4] 51.6% | [5] 82.8% | [6] 71% | [7] 53.4% | [8] 90.4% | [9] 40.1% | [10] 37.1%

O=C1c2cc(Cl)ccc2Oc2cc([N+](=O)[O-])ccc2N1c1ccc(F)cc1F
inactive: [1] 87.6% | [2] 86.8% | [3] 100% | [4] 79.4% | [5] 111% | [6] 75.9% | [7] 106% | [8] 87.2% | [9] 97.7% | [10] 72%

COc1ccc(C2C3=C(COC3=O)N(CCO)c3cc4c(cc32)OCCO4)cc1 (stereo not given)
inactive: [1] 99.9% | [2] 84.6% | [3] 99.8% | [4] 98.8% | [5] 86.5% | [6] 80.7% | [7] 50.4% | [8] 71.6% | [9] 95.5% | [10] 80.4%

COc1ccc(CN2CCCC(C(=O)c3ccc(C(F)(F)F)cc3)C2)c(O)c1 (stereo not given)
inactive: [1] 11.8% | [2] 17% | [3] 55% | [4] 45.4% | [5] 26.1% | [6] 47.5% | [8] 25.8% | [10] 26.1%
active: [7] 7.49% | [9] 9.17%

COc1ccc(S(=O)(=O)N(Cc2ccc3c(n2)C=CC(C)(C)O3)C2CCC2)cc1OC
active: [1] -47.2% | [2] 2.69% | [4] -13.8% | [5] -3.43% | [6] -23.9% | [7] -26.6% | [9] 6.95% | [10] 0.329%
inactive: [3] 27.2% | [8] 12.8%

O=C1c2ccc3c4c(ccc(c24)C(=O)N1CCCCO)C(=O)N(CCCCO)C3=O
inactive: [1] 16.8% | [2] 75.4% | [3] 106% | [4] 42.4% | [5] 85.1% | [6] 86.2% | [7] 32.9% | [8] 78.2% | [9] 82.2% | [10] 87.3%

NC(CCl)=NCCC[C@H](N)C(=O)O
inactive: [1] 99.6% | [2] 99.5% | [3] 105% | [4] 93% | [5] 105% | [6] 116% | [7] 117% | [8] 99.3% | [9] 101% | [10] 98.2%

COc1ccc(CCN2C(=O)CCSC2=S)cc1OC
inactive: [1] 37.4% | [2] 97.2% | [3] 96.8% | [4] 90.5% | [5] 105% | [6] 107% | [7] 105% | [8] 93.7% | [9] 103% | [10] 43.4%

CCOC(=O)c1cc2c(n1Cc1ccccc1)-c1oncc1CCC2
inactive: [1] 64.4% | [2] 80.9% | [3] 101% | [4] 72.9% | [5] 87.1% | [6] 58% | [7] 76.6% | [8] 76.5% | [9] 52.3% | [10] 80.7%

CCCc1c(C)c2sc(=O)[nH]c2[nH]c1=O
inactive: [1] 112% | [2] 104% | [3] 103% | [4] 100% | [5] 104% | [6] 112% | [7] 113% | [8] 103% | [9] 105% | [10] 102%

NCCNc1nc2ccc(F)cc2c2c(=O)c3cc(F)ccc3sc12
inactive: [2] 29.9% | [3] 81.2% | [4] 37.2% | [5] 77.6% | [6] 22.9% | [7] 38.1% | [8] 59.5% | [9] 61.7% | [10] 33.7%
active: [1] 7.67%

O=c1oc2ccc(-c3ccc(F)cc3F)cc2c(=O)n1-c1ccc(Cl)c(C(F)(F)F)c1
inactive: [3] 74.8% | [4] 21.6% | [6] 35.3% | [8] 14.6%
active: [1] 3.09% | [2] 8.57% | [5] -9.2% | [7] 7.34% | [9] 6.43% | [10] -11%

O=C1c2cc(Br)ccc2Oc2cc([N+](=O)[O-])ccc2N1c1ccc(I)cc1F
inactive: [1] 104% | [2] 94.6% | [3] 97.7% | [4] 94.5% | [5] 115% | [6] 97.9% | [7] 109% | [8] 101% | [9] 99.6% | [10] 100%

COc1c(B(O)O)cccc1-c1nc2ccc3n[nH]c(F)c3c2c2c1CCCC2
inactive: [1] 42.3% | [2] 72% | [3] 105% | [4] 96% | [5] 79% | [6] 80% | [7] 91% | [8] 43.9% | [9] 79.6% | [10] 106%

CN1C(=O)N(C)C2Nn3c(s/c(=C4\C(=O)N(CCc5ccccc5)c5ccccc54)c3=O)=NC21 (stereo not given)
inactive: [1] 57.2% | [2] 80.9% | [3] 75.2% | [4] 79.3% | [5] 76.9% | [6] 83% | [7] 39.7% | [8] 70.5% | [9] 43.8% | [10] 67.6%

O=S1(=O)CCN(Cc2ccccc2)CC1
inactive: [1] 102% | [2] 111% | [3] 96.2% | [4] 107% | [5] 101% | [6] 119% | [7] 105% | [8] 109% | [9] 106% | [10] 93.3%

CN(C)c1ccc(N=Cc2ccc(N3CCOCC3)cc2)cc1
inactive: [1] 47.5% | [2] 62.7% | [3] 111% | [4] 19.1% | [5] 94.7% | [6] 117% | [8] 107% | [9] 83.1% | [10] 94.4%
active: [7] -4.05%

CCC1=C[C@]2(C3CC(=O)N(c4ccccc4)C3=O)CC(C(C)(C)C)C[C@@H]2[C@@H]2C(=O)N(c3ccccc3)C(=O)[C@H]12 (stereo not given in full)
inactive: [1] 59.7% | [2] 85.5% | [3] 88.7% | [4] 89.4% | [5] 88.6% | [6] 90.8% | [7] 86% | [8] 83% | [9] 91.3% | [10] 70.5%

O=C(O)CCCN1C(=O)C2C3CCC(C3)C2C1=O (stereo not given)
inactive: [1] 108% | [2] 103% | [3] 104% | [4] 109% | [5] 103% | [6] 102% | [7] 112% | [8] 115% | [9] 108% | [10] 101%

CCn1c(-c2nonc2Nc2ccc(OC)cc2)nc2ccccc21
inactive: [1] 117% | [2] 102% | [3] 107% | [4] 101% | [5] 111% | [6] 106% | [7] 112% | [8] 96.7% | [9] 96% | [10] 97.3%
